# TbPYK inhibitor = qHTS of Trypanosoma Brucei Inhibitors. TbPYK enzyme, Kinase-Glo Plus ATP luminescence, 45 min. AID 624173, 2012. hit rate 0.12% among 410,000. pyruvate kinase (Trypanosoma brucei), Q57TT1. Potency, µM (highest dose often 76.8 µM), without a hit: top-dose activity, negative = inhibition, usual class: inhibitors; further: potency means the concentration at half of the fitted maximal effect; on the % scale 0 is the no-effect control and ±100 the full control effect; nearly all actives have a fitted effect of over 50% in size
#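 Glycolytic pyruvate kinase of T. brucei was incubated with substrate, test compound and 130 uM ADP for 45 minutes at room temperature. Luminescent Kinase-Glo Plus signal was measured after 10 minutes.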
# Giardia FBPA inh = qHTS Assay for Inhibitors of Fructose-1,6-bisphosphate Aldolase from Giardia Lamblia; A8B2U2; purified Giardia FBPA; Potency, µM (highest dose often 59.6 µM), for inactives: top-dose activity, negative = inhibition, actives largely listed as inhibitors; hit rate 0.71% among 290,000; AID 2451, 2010; further: potency means the concentration at half of the fitted maximal effect; on the % scale 0 is the no-effect control and ±100 the full control effect; nearly all actives have a fitted effect of over 55% in size
# Target sequence (A8B2U2 whole entry, looked up): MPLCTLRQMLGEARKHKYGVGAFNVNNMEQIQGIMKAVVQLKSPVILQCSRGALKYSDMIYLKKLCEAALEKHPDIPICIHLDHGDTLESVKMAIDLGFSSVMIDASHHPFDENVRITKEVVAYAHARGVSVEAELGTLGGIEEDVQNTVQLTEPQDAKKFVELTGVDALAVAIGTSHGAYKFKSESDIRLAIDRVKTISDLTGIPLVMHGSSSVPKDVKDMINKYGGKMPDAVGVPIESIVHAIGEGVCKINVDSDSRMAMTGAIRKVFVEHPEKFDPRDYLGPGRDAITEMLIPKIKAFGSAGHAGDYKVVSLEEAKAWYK
#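 40 nM FBPA preincubated 10 min at RT with compound (up to 57.5 uM final), then substrate plus GAPDH/TPI/NAD/arsenate coupling and diaphorase/resazurin added. Fluorescence read after 20 min at RT, 525/598 nm.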
# Shiga inhibitor = A qHTS for Small Molecule Inhibitors of Shiga Toxin. inhibition, % at 38.7 µM. AID 2315, 2010. hit rate 9.2% among 290,000. Vero cells, Shiga toxin protein synthesis inhibition reporter; in the data active means inhibition mostly above about 28%, no sharp cut-off; inactive means mostly below about 43%; further: 0% is about no effect
# LmPK inhibitor = qHTS Assay for Inhibitors of Leishmania Mexicana Pyruvate Kinase (LmPK) | Potency, µM (series often up to 57.5 µM), inactives show at the top dose activity change, negative = inhibition, most hits filed as inhibitors | purified LmPK, Kinase-Glo ATP luminescence, 1 h | hit rate 0.37% among 290,000 | Q27686 | AID 1721, 2009; further: potency means the concentration at half of the fitted maximal effect; on the % scale 0 is the no-effect control and ±100 the full control effect
#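 Pyruvate kinase activity monitored as ATP production (luciferase luminescence). Conditions: 0.1 nM enzyme, 0.5 mM PEP, 0.1 mM ADP, 1 h, RT; normalized against uninhibited and no-enzyme wells.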
# Sm TGR block = qHTS Assay for the Inhibitors of Schistosoma Mansoni Peroxiredoxins; AID 485364, 2010; purified TGR, DTNB reduction, TNB absorbance 405 nm; Potency, µM (doses to about 114 µM), for inactives: at the highest dose activity change, negative = inhibition, most hits filed as inhibitors; hit rate 3% among 360,000; Schistosoma mansoni thioredoxin glutathione reductase (TGR), Q962Y6; further: potency means the concentration at half of the fitted maximal effect; on the % scale 0 is the no-effect control and ±100 the full control effect; nearly all actives have a fitted effect of over 60% in size
#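 Kinetic colorimetric format: TGR-catalysed, NADPH-driven DTNB reduction monitored via TNB absorbance. Enzyme dispensed at 20 nM; compound exposure 15 min at room temperature before reaction start.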
# CHX counter = Cycloheximide Counterscreen for Small Molecule Inhibitors of Shiga Toxin; cell reporter, cycloheximide protein synthesis inhibition counterscreen; max response, %; hit rate 12% among 300,000; AID 2314, 2010; in the data active means max response mostly above about 13%, no sharp cut-off; inactive means mostly below about 14%; further: read at 38.3 µM for the half of the compounds with a filed dose; 0% is about no effect
# The depositor's hits bear a star; ? = inconclusive; · = no result given; + = active, no number. Only a selection was taken, and hits are over-represented in it overall. Unless noted, the call rests on the fitted dose curve; in most records, active means well fitted curve in the direction sought with a large enough effect; inconclusive means small, poorly fitted or top-dose-only effect, or another doubt; inactive means no such curve, though single readings can be large; an effect the other way counts as inactive or inconclusive.
SMILES,TbPYK inhibitor,Giardia FBPA inh,Shiga inhibitor,LmPK inhibitor,Sm TGR block,CHX counter
Cc1ccc(CNC(=O)CS(=O)Cc2nc(-c3ccccc3C)oc2C)cc1 (centres undefined),-11%,6%,-13,0%,45µM*,-4
CC(C)(C)[C@H]1C=C(C(=O)Nc2ccccc2)O[C@@H](OCc2ccc(CO)cc2)C1,0%,-10%,18,3%,-12%,12*
Cc1ccc(/C=C2/NC(=O)N(Cc3ccccc3)C2=O)o1,?,?,9,-4%,22µM*,-1
COc1ccc(CC(=O)Nc2ccc(-c3csc(C)n3)cc2)cc1,7%,0%,35,4%,18%,13
COc1ccc(/C=C(\C#N)C(=O)C(C)(C)n2cncn2)cc1,-6%,-4%,-11,2%,6%,-1
CC(=O)c1ccc(NC(=O)Nc2ccc(Cl)cc2)cc1,1%,-2%,105*,1%,-17%,34*
COc1cccc(C(=O)N(C)CC(=O)Nc2ccc(F)c(F)c2F)c1,2%,-2%,-7,2%,-29%,-6
Fc1ccc(C(NCCc2ccc(Cl)cc2)c2nnc(-c3ccccc3Cl)o2)cc1 (centres undefined),-6%,·,·,·,-2%,·
CC(=O)[C@H]1[C@H]([C@H](O)[C@H](O)CO)O[C@](O)(C(=O)O)C[C@@H]1O,4%,·,·,·,13µM*,·
CC(C)c1ccc(NC2=CC(=O)CC(C)(C)C2)cc1,0%,7%,29,1%,6%,19
COc1ccccc1NC(=O)c1cc2c(n(-c3ccc(C)cc3)c1=O)CC(C)(C)CC2=O,-2%,·,·,·,-6%,·
O=C(NCC1CCCO1)c1sc2ccccc2c1Cl (centres undefined),2%,-2%,73*,-9%,7%,41*
COc1cc2c(=O)c(C(=O)c3ccc(F)cc3)cn(Cc3cccc(F)c3)c2cc1OC,-8%,·,·,·,4%,·
CCN1C(=O)[C@@H]2Cc3c([nH]c4ccccc34)C(c3ccc(OC)cc3)N2C1=S (some centres undefined),-11%,2%,32*,3%,-7%,21*
CNS(=O)(=O)c1cccc(C(=O)OCC(=O)c2cc(C)n(-c3ccc4c(c3)OCO4)c2C)c1,-7%,-20%,28,7%,9%,36*
C=CCOC(=O)C1=C[C@H](c2ccc(Br)cc2)C[C@H](OCc2ccc(CO)cc2)O1,-1%,·,·,·,·,·
COc1ccc(NC(=O)/C=C\C(=O)N(c2ccc(C(C)C)cc2)C(C(=O)NCc2ccco2)c2ccc(C)cc2)cc1 (centres undefined),-5%,·,·,·,56µM*,·
Cc1nonc1C1CCCN1C(=O)c1cc(COc2ccc(F)cc2Cl)on1 (centres undefined),-1%,0%,41,7%,-3%,29*
CCOc1ccc(C(=O)NCc2ccccc2OC)cc1,2%,-5%,+,-1%,-2%,11
O=C1CC(=O)N(c2ccccc2)C(=O)N1c1ccccc1,-3%,-8%,18,-7%,-16%,17*
CC(C)c1ccc(O)c(N)c1,-19%,-23%,67*,1%,-20%,30*
O=C(CSc1ncccc1-c1nc2ccccc2[nH]1)N1CCc2ccccc21,-11%,5%,26,2%,3%,85*
Cc1ccc(-c2nnc(-c3ccccc3S(=O)(=O)Cc3ccc(Cl)cc3)o2)cc1,0%,1%,11,6%,2%,0
Cc1ccc2[nH]c3c(=O)n(CC(=O)N4CCN(C)CC4)ncc3c2c1,8%,5%,-9,-4%,-4%,1
CC(=O)c1cccc(NC(=O)c2ccc(-c3ccccc3[N+](=O)[O-])o2)c1,-7%,10µM*,51*,-2%,-8%,70*
CS(=O)(=O)NN1C(=O)c2ccccc2NC12CCCC2,-1%,-1%,-6,-3%,2%,-1
CCOc1ccc(N2C(=O)CC(NCCNc3ccc(C(=O)c4cccs4)cc3)C2=O)cc1 (centres undefined),2%,0%,22,3%,?,10
Cc1cccc(CNc2ncncc2-c2cccc(NS(C)(=O)=O)c2)c1,·,0%,·,·,·,·
